Reference: the supplement of paper PMC6522484
± gives the standard deviation of the averaged measurements.

How the values were obtained:
DLD1 [1] = test: cell viability (CellTiter-Glo) relative to plate median (fraction of plate median); higher = more viable cells; conditions: 5 µM; treatment time 24 h; reporter: 7TFP
Summary of the method: (§1)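 On parallel plates, a Tecan F500 reader recorded either firefly luciferase or CellTiterGlo luminescence. The plates held colorectal cancer cells stably transduced with lentiviral TCF/Wnt firefly luciferase reporters (7TFP or TCF4/Wnt), seeded in 384-well format and treated 24 h later with library compounds at a final 5 µM for 24 h. Per-well signals were normalised to the plate median (webcellHTS2, additive, no log transformation), and two independent replicates were averaged.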

HCT116 = test: as above; conditions: 5 µM; treatment time 24 h; reporter: TCF4/Wnt
Summary of the method: as §1

SW480 [2] = test: as above; conditions: 5 µM; treatment time 24 h; reporter: 7TFP
Summary of the method: as §1

DLD1 [3] = test: TCF/Wnt firefly luciferase reporter signal relative to plate median (fraction of plate median); higher = higher Wnt reporter signal; conditions: 5 µM; treatment time 24 h; reporter: 7TFP
Summary of the method: as §1

SW480 [4] = test: as above; conditions: 5 µM; treatment time 24 h; reporter: 7TFP
Summary of the method: as §1

Row | Structure (SMILES) | cell viability (DLD1 [1]) | cell viability (HCT116) | cell viability (SW480 [2]) | TCF/Wnt firefly luciferase reporter signal (DLD1 [3]) | TCF/Wnt firefly luciferase reporter signal (SW480 [4])
1 | OC1=Cc2c(O)cc(O)cc2OC1(O)c1ccc(O)c(O)c1 (stereo not given) | 0.963 ± 0.053 | 1.07 ± 0.17 | 0.943 ± 0.044 | 0.923 ± 0.07 | 0.9795 ± 0.0021
2 | O=C(/C=C/c1ccc(O)cc1)c1ccc(O)cc1O | 0.97 ± 0.012 | 1.03 ± 0.08 | 0.968 ± 0.0099 | 1 ± 0.15 | 0.862 ± 0.076
3 | O=c1c(O)c(-c2ccccc2)oc2ccccc12 | 0.992 ± 0.026 | 0.961 ± 0.069 | 1 ± 0.027 | 1.1 ± 0.16 | 0.977 ± 0.1
4 | NCCCCN | 0.96 ± 0.047 | 0.983 ± 0.02 | 0.97 ± 0.057 | 1.18 ± 0.15 | 1.1 ± 0.05
5 | CCn1cc(C(=O)O)c(=O)c2cc(F)c(N3CCN(C)CC3)cc21 | 1 ± 0.04 | 1.015 ± 0.0071 | 0.982 ± 0.018 | 1.19 ± 0.035 | 1.05 ± 0.078
6 | COc1ccc(-c2cc(=O)c3c(O)cc(O[C@@H]4O[C@H](CO[C@@H]5O[C@@H](C)[C@H](O)[C@@H](O)[C@H]5O)[C@@H](O)[C@H](O)[C@H]4O)cc3o2)cc1O | 0.999 ± 0.03 | 1.06 ± 0.12 | 0.96 ± 0.013 | 1.06 ± 0.13 | 1.04 ± 0.021
7 | CC(=O)O[C@H]1C[C@@]2(C)[C@H](c3ccoc3)OC(=O)[C@H]3O[C@]32[C@@]2(C)C1[C@]1(C)C(C[C@H]2OC(C)=O)C(C)(C)[C@H](OC(C)=O)C[C@@H]1OC(C)=O (stereo partly drawn) [11alpha-ACETOXYKHIVORIN] | 0.973 ± 0.014 | 0.895 ± 0.088 | 0.941 ± 0.013 | 1 ± 0.14 | 1.05 ± 0.11
8 | CC(=O)O[C@H]1CC[C@@]2(C)[C@H](CC[C@@H]3[C@@H]2CC[C@]2(C)[C@@H]4[C@H](C[C@@H]32)O[C@]2(CC[C@@H](C)CO2)[C@H]4C)C1 | 1.01 ± 0.028 | 0.979 ± 0.1 | 0.977 ± 0.0014 | 0.836 ± 0.043 | 0.941 ± 0.083
9 | C=CCCCCCCCCC(=O)O | 1.03 ± 0.072 | 1.08 ± 0.13 | 1 ± 0.022 | 1.01 ± 0.025 | 1 ± 0.037
10 | Cc1cn([C@H]2C[C@H](N=[N+]=[N-])[C@@H](CO)O2)c(=O)[nH]c1=O | 0.976 ± 0.012 | 0.958 ± 0.018 | 1 ± 0.022 | 0.874 ± 0.02 | 0.928 ± 0.011
11 | Cc1ccc(=O)n(-c2ccccc2)c1 | 0.911 ± 0.041 | 0.866 ± 0.096 | 0.945 ± 0.014 | 0.952 ± 0.17 | 1.08 ± 0.14
12 | CC(=O)O[C@H]1C(=O)[C@@]2(C)[C@H]([C@H](OC(=O)c3ccccc3)[C@]3(O)C[C@H](OC(=O)[C@H](O)[C@@H](NC(=O)c4ccccc4)c4ccccc4)C(C)=C1C3(C)C)[C@]1(OC(C)=O)CO[C@@H]1C[C@@H]2O | 0.901 ± 0.03 | 0.498 ± 0.016 | 1.11 ± 0.092 | 0.792 ± 0.27 | 0.755 ± 0.23
13 | CCSC(=N)N | 0.954 ± 0.046 | 0.948 ± 0.073 | 0.9995 ± 0.00071 | 0.99 ± 0.028 | 0.963 ± 0.031
14 | COc1ccc2c(c1)OCC(Cc1ccc(OC)c(OC)c1)C2=O (stereo not given) | 0.995 ± 0.05 | 1.1 ± 0.092 | 1.02 ± 0.044 | 0.997 ± 0.15 | 1.035 ± 0.0071
15 | CC(C)=CCC[C@@H](C)[C@@H]1CC[C@]2(C)C3=C(CC[C@@]12C)[C@@]1(C)CC[C@H](O)C(C)(C)[C@@H]1CC3 | 1.015 ± 0.0071 | 0.995 ± 0.021 | 0.989 ± 0.016 | 0.918 ± 0.23 | 1.02 ± 0.085
16 | CN(C)CCOC(c1ccccc1)c1ccccc1 | 1.04 ± 0.028 | 1.06 ± 0.092 | 0.955 ± 0.013 | 1.2 | 1.19 ± 0.085
17 | CC1(C)O[C@H]2CC(=O)OC[C@]23[C@H]2CC[C@@]4(C)[C@H](c5ccoc5)OC(=O)[C@H]5O[C@]54[C@]2(C)C(=O)C[C@@H]13 | 1.01 ± 0.045 | 1.07 ± 0.064 | 1.05 ± 0.05 | 0.944 ± 0.03 | 0.98 ± 0.099
18 | Cc1cc(N)c2ccccc2[n+]1CCCCCCCCCC[n+]1c(C)cc(N)c2ccccc21 | 0.995 ± 0.092 | 0.907 ± 0.042 | 0.989 ± 0.087 | 0.751 ± 0.18 | 0.793 ± 0.11
19 | C=C1C(=O)C[C@@H]2[C@@H]3CC[C@@H](C(=O)O)[C@@]12CC3(C)C [Terrecyclic Acid A] | 0.873 ± 0.051 | 0.919 ± 0.047 | 0.974 ± 0.022 | 0.957 ± 0.1 | 0.961 ± 0.044
20 | Cc1cc(=O)c2c(O)cc(O)c(C)c2o1 | 0.906 ± 0.061 | 0.873 ± 0.034 | 0.9105 ± 0.0035 | 1.25 ± 0.26 | 1.02 ± 0.039
21 | CC(=O)O[C@@H]1C[C@H]2C(C)(C)[C@@H](O)CC[C@]2(C)[C@H]2CC[C@@]3(C)[C@H](c4ccoc4)OC(=O)[C@H]4O[C@]43[C@@]21C [beta-DIHYDROGEDUNOL] | 0.978 ± 0.028 | 1.08 ± 0.078 | 0.984 ± 0.021 | 1.02 ± 0.035 | 1.12 ± 0.085
22 | CCCCCCCCCCCCCCCCOP(=O)([O-])OCC[N+](C)(C)C | 1.04 ± 0.035 | 0.984 ± 0.0099 | 0.969 ± 0.035 | 1.07 ± 0.16 | 1.04 ± 0.05
23 | Nc1ccc(C(=O)O)cc1 | 0.9785 ± 0.00071 | 0.996 ± 0.034 | 0.974 ± 0.013 | 1.03 ± 0.035 | 0.965 ± 0.12
24 | O=C1CC2(CCCC2)CC(=O)N1CCCCN1CCN(c2ncccn2)CC1 | 1.02 ± 0.028 | 0.895 ± 0.14 | 0.995 ± 0.021 | 1.07 ± 0.078 | 1.08 ± 0.021
25 | CC1=C(/C=C/C(C)=C/C=C/C(C)=C\C(=O)O)C(C)(C)CCC1 | 1.02 ± 0.05 | 0.949 ± 0.1 | 0.967 ± 0.012 | 0.827 ± 0.097 | 0.872 ± 0.044
26 | NNc1nncc2ccccc12 | 1.055 ± 0.0071 | 1.06 ± 0.057 | 1.055 ± 0.0071 | 1.23 ± 0.25 | 1.28 ± 0.17
27 | Cc1nc(C)c(Cl)c(O)c1Cl | 1.1 ± 0.099 | 1.03 ± 0.11 | 1.004 ± 0.0085 | 0.99 ± 0.029 | 0.917 ± 0.059
28 | Oc1cc2c(cc1O)C1c3ccc(O)c(O)c3OCC1(O)C2 (stereo not given) | 1.03 ± 0.028 | 1.04 ± 0.028 | 1 ± 0.023 | 0.944 ± 0.035 | 1.04 ± 0.035
29 | CC(=O)NCCc1ccccc1 [N-Acetyl-phenylethylamine] | 1.04 ± 0.014 | 1.01 ± 0.12 | 1.02 ± 0.072 | 1.03 ± 0.028 | 1.02 ± 0.079
30 | O=C(Oc1ccccc1C(=O)O)c1ccccc1O | 1.02 ± 0.014 | 0.961 ± 0.054 | 1.03 ± 0.014 | 1.06 ± 0.14 | 1.02 ± 0.18
